The viability is a read-out of living cells in per cent, often relative to untreated cells. For orientation: inhibition means the relative decrease from the control value, in per cent.

The values that follow come from PubChem BioAssay.

Molecules are shown by their SMILES. Values joined by “and” are separate entries in the source; they are usually repeats but may differ in a detail not shown here. Equal values may be shown once. Records with an inconclusive call do not appear. Active and inactive are the calls of the source.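 The calls were made as follows, unless noted: active = viability at or below 10% of carrier control in both of two separate runs; inconclusive = viability at or below 10% in only one of the two runs; inactive = the rest.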

Assay [1] can be described thus: doxorubicin toxicity protection in MRP-1 cells – H69AR cells, CellTiter-Glo, duplicate, MRP-1 activator project, pilot screen (AID 807;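 active = viability increase at or above a cutoff of the median across tested compounds plus 3 SD, cut at about 8.5% in these data, passing the limit was not always enough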;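 also: compound pretreatment 18-22 h then 72 h combined with doxorubicin; 0% = doxorubicin alone and 100% = vehicle without doxorubicin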). The conditions noted are these: H69AR viability with doxorubicin, CellTiter-Glo luminescence; at 10 µM; stronger effect = higher value. For orientation: Cellular ATP, detected with luciferase, serves as a proxy for viable cell number.
Assay [2] is described as follows: viability of HCT116 without oncogenic beta-catenin – human colon tumor cells, pilot screen (AID 823;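 active = cell viability at or below a set limit in both duplicate runs, the limit being the all-compound median minus 4 SD, cut at about 23% in these data, passing the limit was not always enough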;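 also: 0% = wells killed by 20 µM Hyamine and 100% = untreated DMSO cell wells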). The following applies: HCT116 beta-catenin knockout viability, CellTiter-Glo, 60 h; at 10 µM; stronger effect = lower value.
Assay [3] in a line: viability of PTEN-null HCT116 cells – cell-based, HCT116 clonal line, CellTiter-Glo, pilot screen (AID 824;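 active = viability at or below 27.92% in each of two runs, the all-compound median minus 4 SD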;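 also: 0% = 20 µM Hyamine control and 100% = vehicle cell control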). The following applies: HCT116 PTEN-deleted viability, 60 h, at 10 µM, stronger effect = lower value.
Assay [4] can be described thus: RAM pathway blockade in budding yeast – dse1pr::URA3 reporter, 5-FOA selection, pilot screen (AID 869;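 active = inhibition over a set limit, the all-compound mean plus 3 SD, in both replicate runs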;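 also: 0% = DMSO wells with no growth and 100% = 10 µM 1-NA-PP1 with full growth; RAM network block rescues cells from 5-FOA so hits raise OD615 growth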). The following applies: S. cerevisiae dse1pr::URA3 5-FOA growth, OD615, 2 d; at 10 µM; stronger effect = higher value; strain carries analog-sensitive mutant Cbk1 kinase.
A short description of assay [5]: RAM signaling pathway blockade in yeast – S. cerevisiae, Pdr1DBD-CYC8 efflux-inhibited sensitized strain, primary screen (AID 1298;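 active = RAM network inhibition above 8.4% in each of two replicates, 3 SD over the compound average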;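 also: 0% = DMSO untreated cells without growth and 100% = 10 µM 1-NA-PP1 full growth; higher means more yeast growth rescued from 5-FOA killing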). The conditions noted are these: S. cerevisiae cbk1-as DSE1-URA3 strain, 5-FOA growth OD615, 2 d; at 50 µM; stronger effect = higher value.
Assay [6] is described as follows: Her2 expression decrease, cell viability multiplex – SKBR3 breast tumor cells, AlphaScreen, ATP viability, primary screen (AID 461;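 active = Her2 level under about 52% in both replicate screens, with viability over 70% of control, limit read from the data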;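 as to Her2 level: lower value means less Her2 protein in the cells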;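 as to viability: percent of carrier control wells set as 100% viability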). The conditions noted are these: SKBR3 Her2 protein level, 18-24 h, measured here: SKBR3 viability, ATP luminescence, at 10 µM. (Alpha assays give light when donor and acceptor beads are brought close together.)
In assay [7] the target is Receptor tyrosine-protein kinase erbB-2 (Homo sapiens) (UniProt P04626). The assay is described as above. The conditions noted are these: 18-24 h, at 10 µM, stronger effect = lower value.
Receptor tyrosine-protein kinase erbB-2 (Homo sapiens), sequence (P04626 whole entry, looked up): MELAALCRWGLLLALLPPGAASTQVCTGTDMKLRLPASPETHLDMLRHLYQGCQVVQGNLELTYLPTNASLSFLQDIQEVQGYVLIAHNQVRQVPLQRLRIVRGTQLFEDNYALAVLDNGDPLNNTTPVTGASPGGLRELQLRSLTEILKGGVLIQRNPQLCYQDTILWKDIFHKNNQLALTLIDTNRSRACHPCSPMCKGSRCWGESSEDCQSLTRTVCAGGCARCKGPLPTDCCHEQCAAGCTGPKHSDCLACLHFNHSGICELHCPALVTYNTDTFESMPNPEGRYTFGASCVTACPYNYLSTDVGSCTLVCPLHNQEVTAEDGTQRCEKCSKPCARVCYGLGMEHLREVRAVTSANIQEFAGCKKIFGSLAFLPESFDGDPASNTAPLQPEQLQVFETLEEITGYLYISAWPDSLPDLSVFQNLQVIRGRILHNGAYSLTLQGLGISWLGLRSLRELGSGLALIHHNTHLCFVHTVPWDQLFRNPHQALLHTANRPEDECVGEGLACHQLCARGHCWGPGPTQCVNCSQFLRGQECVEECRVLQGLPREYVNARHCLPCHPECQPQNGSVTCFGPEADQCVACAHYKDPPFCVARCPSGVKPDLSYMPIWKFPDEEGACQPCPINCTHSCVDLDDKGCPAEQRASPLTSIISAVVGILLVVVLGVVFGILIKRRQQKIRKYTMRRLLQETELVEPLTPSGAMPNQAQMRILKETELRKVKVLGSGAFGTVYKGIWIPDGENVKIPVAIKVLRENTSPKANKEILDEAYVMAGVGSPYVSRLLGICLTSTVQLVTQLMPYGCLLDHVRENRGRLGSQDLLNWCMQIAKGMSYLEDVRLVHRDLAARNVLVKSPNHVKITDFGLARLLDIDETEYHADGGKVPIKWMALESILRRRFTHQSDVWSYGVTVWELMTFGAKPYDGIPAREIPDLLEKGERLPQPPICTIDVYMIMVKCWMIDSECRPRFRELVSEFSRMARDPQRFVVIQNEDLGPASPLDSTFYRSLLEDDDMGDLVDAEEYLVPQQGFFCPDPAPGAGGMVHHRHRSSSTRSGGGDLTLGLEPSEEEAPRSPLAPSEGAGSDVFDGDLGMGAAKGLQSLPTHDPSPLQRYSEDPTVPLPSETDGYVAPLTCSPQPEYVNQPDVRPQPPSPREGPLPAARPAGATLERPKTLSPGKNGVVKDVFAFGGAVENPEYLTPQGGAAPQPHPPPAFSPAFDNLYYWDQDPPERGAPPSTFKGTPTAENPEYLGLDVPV
The nature of assay [8]: reduced viability of SK-BR-3 breast cancer cells – cell-based, 24 h, human, pilot screen (AID 572).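 Also: compound exposure lasted between 18 and 24 h rather than exactly 24 h; 100% = carrier-treated control wells.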 The following applies: SK-BR-3 viability, CellTiter-Glo luminescence, at 10 µM, stronger effect = lower value.
Assay [9] can be described thus: HUVEC growth inhibition – cell-based, human, primary screen (AID 575;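 active = viability at or below 30% in both replicate assays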;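 also: 100% = median of untreated cell wells with 0.1% DMSO on each plate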). The conditions noted are these: HUVEC proliferation, CellTiter-Glo luminescence, 72 h; at 10 µM; stronger effect = lower value.
Assay [10] in a line: H69AR cell proliferation blockers – human, duplicate replicates, primary screen (AID 580;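 active = viability at or under a set limit in both replicates, limit being median viability minus 3 SD, cut at about 48% in these data, passing the limit was not always enough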;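 also: 100% = mean luminescence of untreated wells and 0% = no signal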). The following applies: H69AR lung tumor cells viability, ATP luminescence, 72 h; at 10 µM; stronger effect = lower value.
Assay [11] can be described thus: MRP1 drug-resistance reversers in H69AR cells – cell-based, doxorubicin co-treatment, pilot screen (AID 601;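 active = viability loss from added drug above about 55%, and viability with drug at most 40%, in both replicates, limit read from the data, passing the limit was not always enough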). The conditions noted are these: CellTiter-Glo, 72 h, at 10 µM; for differential viability (reversal): stronger effect = higher value.
The nature of assay [12]: S. cerevisiae growth inhibition in restrictive medium, OD615, pilot screen, restrictive growth control, yeast lifespan reduction project (AID 706;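 active = growth inhibition above a set limit, 3 SD over mean compound inhibition, in both replicates, cut at about 43% in these data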;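 also: modified DeaD lifespan yeast strain shifted to restrictive glucose medium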). The conditions noted are these: OD615, 48 h, at 10 µM, stronger effect = higher value.
Where [13] appears, read: H69AR cells + 2 uM doxorubicin, measured here: viability with 2 uM doxorubicin, stronger effect = lower value.
[14] abbreviates: H69AR cells, compound alone cytotoxicity.

In the case of `COC(=O)CSCc1nc2ccccc2[nH]c1=O`, in assay [1], the viability increase is -2.15% (inactive). Further, the viability is 101% (inactive) in assay [2] and 94.8% (inactive) in assay [3]. In addition, the inhibition in assay [4] is 0.08% (inactive). The RAM network inhibition in assay [5] was 1.09% (inactive).

With `Cn1c([N+](=O)[O-])cnc1COC(N)=O`, the viability in [6] is 108%; in [8] it was 108% (inactive); in assay [9], 102% (inactive); in [10], 102% (inactive); in assay [11] (setting [13]), 85.7%; in assay [11] (setting [14]) it was 102%. Further, the Her2 level in assay [7] was 105% (inactive). Also, in assay [11] (H69AR cells + 2 uM doxorubicin), the differential viability (reversal) is 16.2% (inactive).

On to `Nc1ccc2cn[nH]c2c1`, for which the viability in assay [6] is 100%; in assay [8], 100% (inactive); in assay [9] it was 82.2% (inactive); in assay [10], 93.1% (inactive); in [11] (setting [13]) it was 111%; in assay [11] (setting [14]), 93.1%. Besides, in assay [7], the Her2 level is 128% (inactive). Moreover, the differential viability (reversal) in assay [11] (H69AR cells + 2 uM doxorubicin) is -18.1% (inactive).

On to `c1ccc(CN(CC2=NCCN2)c2ccccc2)cc1`, for which the viability in assay [6] is 91.5% and 100%; in assay [8], 91.5% (inactive) and 100% (inactive); in [9], 94.1% (inactive) and 87.9% (inactive); in assay [10] it was 93.2% (inactive) and 96.6% (inactive); in assay [11] (setting [13]), 86.6% and 97.9%; in assay [11] (setting [14]), 93.2% and 96.6%. The Her2 level in assay [7] is 114% (inactive) and 91.5% (inactive). The differential viability (reversal) in assay [11] (H69AR cells + 2 uM doxorubicin) is 6.63% (inactive) and -1.34% (inactive).

`c1cn2cc(-c3ccc4c(c3)OCO4)nc2s1`: the viability increase in assay [1] is 1.35% (inactive). In addition, the viability in assay [2] is 99.7% (inactive); in [3], 90.7% (inactive). Also, the inhibition in assay [4] is 1.96% (inactive). Also, in assay [5], the RAM network inhibition is 0.64% (inactive).

Regarding `COc1ccccc1N1CCN(C(CNC(=O)c2ccco2)c2cccnc2)CC1` (centres undefined), the viability increase in [1] is -2.37% (inactive). In addition, the viability in assay [2] was 85% (inactive); in assay [3] it was 77% (inactive). The inhibition in [4] was 2.23% (inactive). Further, the RAM network inhibition in assay [5] was -0.32% (inactive).

As to `CC(Sc1nc2ccccc2s1)C(=O)N1CCOCC1` (centres undefined), the growth inhibition in assay [12] is 2.68% (inactive). For the same compound, the viability increase in assay [1] is -3.03% (inactive). Further, the viability in assay [2] was 95.9% (inactive). The inhibition in [4] is 1.84% (inactive). Further, the RAM network inhibition in [5] was 6.03% (inactive).

`C[C@@H]1C[C@H]2[C@@H]3CCC4=CC(=O)C=C[C@]4(C)[C@@]3(F)[C@@H](O)C[C@]2(C)[C@H]1C(=O)CO`: the viability in assay [6] was 84%; in assay [8] it was 84% (inactive); in [9] it was 102% (inactive); in assay [10], 91.2% (inactive); in assay [11] (setting [13]) it was 102%; in [11] (setting [14]) it was 91.2%. Besides, in [7], the Her2 level is 150% (inactive). Further, in [11] (H69AR cells + 2 uM doxorubicin), the differential viability (reversal) was -10.7% (inactive).

Turning to `CCOc1ccc2nc(S(N)(=O)=O)sc2c1`, the viability is 127% in assay [6]; 127% (inactive) in assay [8]; 59% (inactive) in [9]; 67.6% (inactive) in assay [10]; 60.4% in assay [11] (setting [13]); 67.6% in assay [11] (setting [14]). Also, in assay [7], the Her2 level was 92% (inactive). Besides, the differential viability (reversal) in assay [11] (H69AR cells + 2 uM doxorubicin) was 7.23% (inactive).

Take `Nc1nc(F)nc2c1ncn2[C@@H]1O[C@H](CO)[C@@H](O)[C@@H]1O`: the viability in assay [6] was 97%; in [8] it was 97% (inactive); in assay [9], 65.7% (inactive); in [10], 103% (inactive); in assay [11] (setting [13]) it was 106%; in assay [11] (setting [14]), 103%. Also, in assay [7], the Her2 level is 104% (inactive). The differential viability (reversal) in [11] (H69AR cells + 2 uM doxorubicin) was -2.94% (inactive).

Turning to `Cc1ncc([N+](=O)[O-])n1CCO`, the viability is 99.5% in [6]; 99.5% (inactive) in [8]; 103% (inactive) in assay [9]; 105% (inactive) in assay [10]; 96.7% in assay [11] (setting [13]); 105% in [11] (setting [14]). Also, the Her2 level in assay [7] was 108% (inactive). In addition, the differential viability (reversal) in assay [11] (H69AR cells + 2 uM doxorubicin) was 8.66% (inactive).

In the case of `CC(=O)OCC(=O)[C@@]1(O)[C@H](C)C[C@H]2[C@@H]3CCC4=CC(=O)C=C[C@]4(C)[C@@]3(F)[C@@H](O)C[C@@]21C`, the viability in assay [6] was 118%; in [8], 118% (inactive); in assay [9], 101% (inactive); in assay [10], 93.5% (inactive); in assay [11] (setting [13]), 109%; in assay [11] (setting [14]), 93.5%. In addition, the Her2 level in assay [7] is 116% (inactive). Besides, in assay [11] (H69AR cells + 2 uM doxorubicin), the differential viability (reversal) is -15.8% (inactive).

On to `CCCOc1ccc(C(=O)Nc2cc(-c3nn4c(C)nnc4s3)ccc2C)cc1`, for which the viability increase in [1] is -3.69% (inactive). Besides, the viability in assay [2] is 101% (inactive); in assay [3], 92.9% (inactive). Also, the inhibition in [4] was 1.7% (inactive). Further, in [5], the RAM network inhibition is 3.75% (inactive).

Consider `OCCN(CCO)c1nc(N2CCCCC2)c2nc(N(CCO)CCO)nc(N3CCCCC3)c2n1`, for which the figures for the viability in assay [6], in assay [8] and in assay [9] were 117%, 117% (inactive) and 79.6% (inactive), respectively. In addition, in assay [7], the Her2 level is 94.5% (inactive).

`COc1ccc2cc(C(=O)Nc3c(C)n(C)n(-c4ccccc4)c3=O)sc(=O)c2c1OC`: in assay [1], the viability increase is -1.5% (inactive). Further, the viability in [2] was 97.7% (inactive); in assay [3] it was 92.6% (inactive). Also, the inhibition in [4] is 2.33% (inactive). The RAM network inhibition in assay [5] was 0.16% (inactive).

On to `CCC(=O)O[C@@H]1CC(=O)O[C@H](C)CC=CC=C[C@@H](O)[C@H](C)C[C@H](CC=O)[C@H](O[C@H]2O[C@H](C)[C@@H](O[C@H]3C[C@@](C)(O)[C@@H](OC(=O)CC)[C@H](C)O3)[C@H](N(C)C)[C@H]2O)[C@H]1OC`, for which the viability in [6] is 93.5%; in assay [8], 93.5% (inactive); in assay [9] it was 109% (inactive); in assay [10] it was 95.3% (inactive); in assay [11] (setting [13]), 100%; in assay [11] (setting [14]), 95.3%. Also, the Her2 level in assay [7] was 126% (inactive). Also, the differential viability (reversal) in assay [11] (H69AR cells + 2 uM doxorubicin) was -4.97% (inactive).

With `COc1ccc(-c2n[nH]c(C(F)(F)F)c2-c2cc3ccccc3o2)c(O)c1`, the viability increase in assay [1] was -7.49% (inactive). Moreover, the viability in assay [2] was 59.5% (inactive); in assay [3], 55% (inactive). In addition, the inhibition in assay [4] was -1.46% (inactive). The RAM network inhibition in assay [5] was -1.35% (inactive).

With `COc1ccc(NC(=O)CC2SC(=Nc3ccccc3)NC2=O)c(OC)c1` (centres undefined), the viability increase in assay [1] is 2.03% (inactive). Moreover, the values for the viability in assay [2] and in assay [3] were 93.4% (inactive) and 92% (inactive), respectively. Besides, the inhibition in [4] was 2.23% (inactive). Moreover, the RAM network inhibition in assay [5] was 7.78% (inactive).

With `CCCCC(=O)O[C@]1(C(=O)CO)CC[C@H]2[C@@H]3CCC4=CC(=O)CC[C@]4(C)[C@H]3[C@@H](O)C[C@@]21C`, the viability was 111% in assay [6]; 111% (inactive) in assay [8]; 101% (inactive) in assay [9]; 96.3% (inactive) in [10]; 93.3% in assay [11] (setting [13]); 96.3% in assay [11] (setting [14]). Also, in [7], the Her2 level was 108% (inactive). Moreover, the differential viability (reversal) in [11] (H69AR cells + 2 uM doxorubicin) was 3.07% (inactive).
